ABHD5 PLIN5 PPI: ABHD5-PLIN5 interaction inhibitors, primary screen, cell lysate, split luciferase complementation, luminescence; Split G. princeps luciferase complementation, 4 h; Perilipin-5 (Homo sapiens) + 1-acylglycerol-3-phosphate O-acyltransferase ABHD5 (Homo …; inhibition, % at 4 µM; actives 0.78% (n = 360,000);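 active = inhibition above the mean inhibition across every tested compound plus 3 SD, cut at about 22% in these data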;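 also: 0% = DMSO only wells and the 100% control is not disclosed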
Target sequence (Q00G26 whole entry, looked up): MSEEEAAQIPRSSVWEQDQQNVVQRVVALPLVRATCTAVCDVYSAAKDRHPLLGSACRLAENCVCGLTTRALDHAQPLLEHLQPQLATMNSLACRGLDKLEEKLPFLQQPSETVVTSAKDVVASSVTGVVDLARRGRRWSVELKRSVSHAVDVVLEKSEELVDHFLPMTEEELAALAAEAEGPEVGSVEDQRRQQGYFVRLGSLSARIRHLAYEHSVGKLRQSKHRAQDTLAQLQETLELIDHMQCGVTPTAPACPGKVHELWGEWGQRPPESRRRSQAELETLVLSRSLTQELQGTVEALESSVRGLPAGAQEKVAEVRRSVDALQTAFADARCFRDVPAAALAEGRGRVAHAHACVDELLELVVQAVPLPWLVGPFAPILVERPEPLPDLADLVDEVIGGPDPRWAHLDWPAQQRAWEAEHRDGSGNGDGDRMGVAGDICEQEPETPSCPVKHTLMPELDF
Target sequence (Q8WTS1 whole entry, looked up): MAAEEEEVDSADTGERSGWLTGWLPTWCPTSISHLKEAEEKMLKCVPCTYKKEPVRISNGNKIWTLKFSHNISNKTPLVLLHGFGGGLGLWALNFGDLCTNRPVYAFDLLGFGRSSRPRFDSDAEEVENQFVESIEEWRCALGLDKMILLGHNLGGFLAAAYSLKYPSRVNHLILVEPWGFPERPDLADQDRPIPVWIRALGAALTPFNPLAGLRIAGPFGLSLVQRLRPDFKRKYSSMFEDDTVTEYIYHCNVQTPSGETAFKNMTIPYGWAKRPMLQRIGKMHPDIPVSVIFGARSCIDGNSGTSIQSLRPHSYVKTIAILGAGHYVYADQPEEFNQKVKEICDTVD
Peg3 prom inh: Peg3 promoter-driven luciferase inhibitors, primary screen, cell-based, HeLa, luciferase luminescence; actives 1.7% (n = 360,000); inhibition, % at 20 µM; HeLa PEG-Prom luciferase reporter, overnight;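 active = inhibition of at least 50% at 20 µM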
CF NFkB block: inhibitors of PAF-induced NF-kB signaling, primary screen, cell-based, GFP fluorescence, uHTS. KKLEB NF-kB-GFP reporter, GFP fluorescence overnight. inhibition, % at 5 µM. actives 0.86% (n = 360,000). AID 588850, 2011;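 active = at least 50% inhibition at 5 µM, scaled per plate between neutral and stimulator controls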;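 also: PAF is a Pseudomonas aeruginosa culture filtrate used as stimulus; plate controls were PAF-stimulated DMSO wells for no effect and unstimulated DMSO wells for full effect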
TRPM1 prom inh: inhibitors of MITF-dependent TRPM1 promoter reporter, primary screen, cell-based, SK-MEL-5, single point, luciferase; SK-MEL-5 TRPM1 promoter luciferase, 24 h; inhibition, % at 12.5 µM; actives 0.83% (n = 330,000);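 active = mean inhibition across replicates of 60% or more, whatever share of single replicates reaches that level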
HIF-2a inh: HIF-2a reporter inhibitors, primary screen, luminescence, 786-0 RCC cells | 786-0 RCC cells HIF-2a reporter, luciferase luminescence, overnight | inhibition, % at 18.8 µM | actives 0.72% (n = 360,000);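 active = inhibition of the luminescence signal of 40% or more relative to plate controls, in a single-dose primary screen at 18.75 µM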
KKLEB tox: cytotoxicity in KKLEB CF airway cells, primary screen, cytotoxicity control for CF NF-kB inhibitor project, cell-based, uHTS, fluorescence assay plates; KKLEB CF airway cells viability, ATPlite luminescence, overnight; active compounds read low; cells stimulated with P. aeruginosa culture filtrate; activity change (cytotoxicity), % at 5 µM; actives 0.36% (n = 360,000); AID 602141, 2011;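 active = corrected activity change at or below -50% at 5 µM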
* hit, by the source's call; . = no result shown. Most compounds without a hit are left out; they make up all but 3.1% or so of the library.

SMILES | ABHD5 PLIN5 PPI | Peg3 prom inh | CF NFkB block | TRPM1 prom inh | HIF-2a inh | KKLEB tox
COc1cc(-c2cnc3c(NC=O)cc(-c4ccccc4Cl)cn23)cc(OC)c1OC | 7 | -1 | 31 | . | 2 | -20
Cc1nc(C)n(CC(=O)N2CCCC(C(=O)c3ccc(C(F)(F)F)cc3)C2)n1 (centres undefined) | -1 | 12 | 13 | -9 | 10 | -20
COc1ccc(Cl)cc1S(=O)(=O)N(C)CC(=O)NCCCn1ccnc1 | 5 | 17 | 2 | 0 | 12 | 6
N#CC1C=Cc2c(ccc3ccccc23)N1C(=O)c1ccccc1 (centres undefined) | 2 | -140 | 42 | 65* | 32 | -21
CC(C)c1nnc(NC(=O)CS(=O)(=O)Cc2ccccc2)s1 | -6 | 4 | 10 | 6 | 10 | -6
Cc1nc(SCC(=O)N2CCN(c3ccccc3)CC2)c2oc3ccccc3c2n1 | 2 | 56* | 7 | 9 | 36 | -3
Cn1cccc1C(=O)OCC(=O)N1c2ccccc2NC(=O)C1(C)C | -1 | 10 | 8 | -1 | 12 | 1
CCCCCc1cc(=O)oc2c(C(CCN3CCCCC3)c3ccc4c(c3)OCO4)c(OC)cc(OC)c12 (centres undefined) | 13 | 96* | 13 | 84* | 13 | -11
COc1cccc(/C=N/Nc2ccc([N+](=O)[O-])cn2)c1O | 10 | 59* | 100* | 12 | 78* | -91*
Cc1nn(-c2ccccc2)c(C)c1/C=N/n1c(-c2ccc(Cl)cc2)n[nH]c1=S | -3 | 53* | 17 | 4 | 8 | 3
CCOC(=O)c1cc(-c2ccccc2)sc1NC(=O)COC(=O)c1cccc(S(N)(=O)=O)c1 | 0 | 87* | 18 | -15 | -2 | -28
CCN(CC)c1ccc(C(=O)Nc2ccccc2)cc1[N+](=O)[O-] | -3 | -195 | -5 | -86 | -300 | -9
CCCN1C(=O)/C(=C/c2ccc3c(c2)OCO3)NC1=S | -5 | -111 | 2 | 14 | -5 | -1
CCOC(=O)c1cnc2c(cnn2C)c1NCCC#N | 3 | -3 | 2 | 3 | 13 | -27
CCOC(=O)C(C)CC(C)C(=O)N1CCOCCOCCN(C(=O)C(C)CC(C)C(=O)OCC)CCOCC1 (centres undefined) | -2 | -2 | -6 | -2 | 16 | -6
CN1C(=O)/C(=C/c2cccc([N+](=O)[O-])c2)C(=O)N1c1ccccc1 | -3 | 15 | -2 | 17 | 9 | -1
CCCn1nnc(NC(=O)/C=C/c2ccccc2)n1 | -1 | -8 | -22 | 1 | -34 | -1
COc1ccccc1OCC(=O)N/N=C/c1c(O)ccc2ccccc12 | 8 | 63* | -6 | 48 | 3 | -12
CC1CCCN(c2ncnc3c2cnn3-c2ccccc2)C1 (centres undefined) | -7 | 2 | -34 | 41 | 18 | -54*
CC(C)(C)c1ccc2c(c1)C(=O)c1ccccc1C2=O | -4 | -196 | -15 | 11 | -183 | -21
Cc1cc(C)c(S(=O)(=O)N2CCN(C3CC(=O)N(c4ccccc4Cl)C3=O)CC2)c(C)c1 (centres undefined) | 0 | 3 | 16 | 9 | 17 | -10
COc1cc(OC)c2cc(C(=O)N/N=C/c3cccc(OC)c3O)[nH]c2c1 | 1 | 57* | 8 | 54 | -24 | -17
Cc1ccc(S(=O)(=O)Nc2ccc(O)c(Sc3ncn[nH]3)c2)cc1 | 0 | -5 | 9 | 4 | 17 | -2
Cc1cccc(OCCNc2cc(N3CCN(C)CC3)ccc2[N+](=O)[O-])c1 | 12 | -2 | 11 | -7 | -15 | -18
O=C(NCCc1cccnc1)C1CCC(=O)N(CCc2cccc(F)c2)C1 (centres undefined) | 22* | 5 | -11 | -1 | 5 | 9
SMILES | ABHD5 PLIN5 PPI | Peg3 prom inh | CF NFkB block | TRPM1 prom inh | HIF-2a inh | KKLEB tox
CCC(C(=O)Nc1ccc2[nH]ncc2c1)c1ccccc1 (centres undefined) | 1 | -2 | 45 | -14 | 23 | -30
Cc1ccc(CS(=O)(=O)Cc2ccc(C(=O)NCCCN3CC(C)CC(C)C3)o2)cc1 (centres undefined) | 5 | 15 | 23 | -7 | 11 | 1
CSc1nc(N)c(C#N)c(-c2ccc(Cl)cc2)c1C#N | 5 | 58* | -3 | 3 | 38 | -5
O=C1c2cccc3c([N+](=O)[O-])ccc(c23)C(=O)N1c1ccccn1 | 6 | 94* | -25 | 34 | 26 | -2
Cc1ccc(-n2ncc3c2CC(C)(C)CC3NC(=O)CCN2CCCO2)cc1 (centres undefined) | 14 | 50* | -19 | -4 | 7 | 11
COc1ccc(OC)c(S(=O)(=O)N2CCCC(C(=O)N3CCOCC3)C2)c1 (centres undefined) | 3 | -1 | 16 | -5 | 8 | -2
O=C(Nc1cccc(S(=O)(=O)NCc2ccco2)c1)c1cc(-c2ccccc2)nc2ccccc12 | -2 | 62* | -20 | 28 | 11 | 2
Cc1nc(SCC(=O)Nc2ccc(CN3CCCC3)cc2)c2c(C)c(C)sc2n1 | 0 | 85* | 14 | 77* | 6 | -24
CCC(NC(=O)Nc1nnc(C(F)(F)F)s1)(C(F)(F)F)C(F)(F)F | -3 | 33 | 58* | 47 | 27 | -51*
COc1cc(OC)nc(C(NC(=O)C2CCN(Cc3c[nH]c4ccccc34)CC2)c2ccc(Cl)cc2)n1 (centres undefined) | 2 | 101* | 14 | . | -1 | -21
O=C(COc1ccccc1/C=C1\SC(=O)NC1=O)Nc1ccccc1 | 1 | 7 | -1 | -1 | 14 | -4
COc1ccc(CCC(=O)Nc2ccc(S(=O)(=O)N3CCOCC3)cc2)cc1OC | 3 | 15 | -33 | . | 14 | 3

Assay outcomes as filed in PubChem BioAssay.
